Compound activity: PubChem BioAssay, Broad Institute
aSyn UTR act: Activators via SNCA 5'UTR binding, MLPCN. activity score, % (tested at 7.5 µM), hits read low. 300,000 tested, 7.1% active. AID 1814. alpha-synuclein 5'UTR reporter, activators screen; in the data active means activity score below about -60%
The depositor's hits bear a star. Only a sample is shown.

SMILES	aSyn UTR act
CCCCC[C@H](O)/C=C/[C@@H]1[C@@H](C/C=C\CCCC(=O)OC)[C@@H](O)C[C@H]1O	44.3
Cc1nc(S(=O)(=O)N(C)Cc2ccccc2)c(C#N)c(C)c1Cl	-117.8*
CCc1ccc2[nH]c(C(=O)Nc3ccc4c(c3)OCO4)cc2c1	-94.3*
Nc1c(C(=O)Nc2ccc(F)cc2)sc(=S)n1-c1ccccc1F	-84.1*
NC(=O)c1cnn(-c2cc(Oc3ccccc3)ncn2)c1N	-66.3*
Cc1ccc(C(=O)N/C(=C\c2ccc(-c3ccc(Cl)cc3)o2)C(=O)NCCCN(C)C)cc1	56.8
COc1cccc(Cn2c(-c3nonc3N)nc3ccccc32)c1	95.8
c1cncc(CSc2ccc(-c3ccc4c(c3)OCO4)nn2)c1	-109.1*
N/C(=N\OC(=O)COc1ccc2ccccc2c1Br)c1ccccn1	-106.5*
Cc1cc(C(=O)COC(=O)c2ccc3c(c2)OCO3)c(C)n1CC1CCCO1 (stereo not given)	-68.3*
O=C(COc1ccccc1Cl)c1ccc2c(c1)CCCC2	-200.9*
COc1ccc2cc(CCC(C)=O)ccc2c1	-126.2*
COc1cccc(NC(=O)NC2CCCCCCC2)c1	-132.3*
CCOC(=O)c1ccc(NC(=O)C(=O)NCc2ccco2)cc1	-81.6*
CCn1c2ccccc2c2nnc(SCC(=O)Nc3ccc4c(c3)OCO4)nc21	-96.0*
CCN(CC)c1ccc(C(=O)OCC(=O)Nc2sccc2C#N)cc1	-176.5*
CCCCc1nnc(NC(=O)c2oc3ccccc3c2C)s1	-96.0*
Cc1oc(=O)c(NC(=O)c2cccc(Cl)c2)cc1C(=O)c1ccccc1	-237.1*
CCCc1ccc(-c2cc(NC(=O)CSc3nnc(N)s3)n(-c3ccccc3)n2)cc1	-146.2*
O=C(NC1CC1)c1cc2c(s1)-c1ccccc1OC2	-82.4*
CCC(CC)C(=O)Nc1cccc(C(=O)Nc2ccc3c(c2)OCO3)c1	-120.7*
Cc1nn(-c2ccccc2)c(C)c1/C=N/NC(=O)c1cc(-c2ccccc2)n[nH]1	82.1
O=C1CC(c2ccccc2Cl)=NN(c2ncnc3ccccc23)C1=O	-73.7*
CCN(CC)C(=O)Oc1ccc2c(=O)c(-c3ccc(OC)cc3)coc2c1	-125.2*
Fc1cc(Br)ccc1NC(=S)Nc1ccccc1	-115.0*
SMILES	aSyn UTR act
COC(=O)c1ccc(NC(=O)C(=O)c2c[nH]c3ccccc23)cc1	-92.5*
CC(C)c1ccc(CNc2ccc([N+](=O)[O-])cn2)cc1	-77.9*
O=C(CCc1nnc(-c2ccc3c(c2)OCO3)o1)N1CCC(c2ccc(F)cc2)C1 (stereo not given)	-104.0*
COc1ccc(C(=O)Cc2ccc3c(c2)OCO3)c(O)c1	-106.9*
CCn1cc(Br)c(C(=O)Nc2cccc(SC)c2)n1	-141.3*
CN(C)c1ccc2c(c1)OC(N)=C(C#N)C2c1cccc(F)c1 (stereo not given)	68.0
Cn1c(C(=O)Nc2ccc3c(c2)OCCO3)cc2sccc21	-86.6*
Nc1nnc(/C=C/c2ccccc2Cl)s1	-81.3*
Cc1ccc(S(=O)(=O)NCc2ccccc2)cc1C(=O)NC1CCC(C)CC1 (stereo not given)	-64.0*
COc1cc(C(=O)Nc2ccc(N(C)C)cc2)c([N+](=O)[O-])cc1OC	-75.1*
CCOc1cc(C2NN=C(c3ccccc3)S2)ccc1OCc1ccc(F)cc1 (stereo not given)	-128.8*
O=[N+]([O-])c1cccc(-c2cn(-c3ccccc3)c(=S)[nH]2)c1	-178.8*
CCOc1ccc(C(=O)c2ccc(OCC)c(N)c2)cc1N	-69.6*
Cc1csc(NC(=O)CSc2nnnn2C)n1	-67.7*
O=C1N(c2ccccc2)C[C@@H]2C[C@@H](c3cc4ccccc4o3)N3CCC[C@@]123	-594.1*
NS(=O)(=O)c1cc(C(=O)Nc2ccc3c(c2)CCC3)ccc1Cl	-153.3*
O=C(Nc1ccc2c(c1)OCO2)C(=O)c1c[nH]c2ccccc12	-72.2*
Fc1cc(F)c2nc(Nc3nc4cc5c(cc4s3)OCO5)sc2c1	-175.7*
CCN1C(=O)/C(=C\N2CCCCCC2)SC1=S	-112.0*
O=C(Nc1ccc(S(=O)(=O)N2CCOCC2)cc1)c1cc([N+](=O)[O-])ccc1Cl	-66.9*
CC(C)COC(=O)/C(C#N)=C/c1cn(Cc2ccccc2)c2ccccc12	79.5
O=C(/C=C/c1cc2ccccc2o1)c1ccccc1O	-161.2*
Cc1cccnc1NC(=S)Nc1ccc(Cl)c(Cl)c1	-141.7*
CCOC(=O)c1cnc(-n2nc(C)cc2C)nc1NNc1cc(-c2ccccc2)nc(C)n1	92.7
O=C(O)c1cc(N/N=C/C=C/c2ccccc2)ccc1Cl	-179.2*
Cc1cc(NC(=O)c2cc(-c3ccco3)on2)nn1Cc1ccc(Cl)cc1	-71.1*
COC(=O)c1ccc(COc2ccc3c(c2)CCC3)o1	-130.2*
O=C(O)CCCc1ccc2c(c1)CCc1ccccc1-2	108.5
Cc1cccc(C)c1N1CCN(C(=O)Nc2ccc3c(c2)OCCO3)CC1	-73.7*
